Pf growth 96h: P. falciparum growth inhibition at 96 hour, primary screen for plastid delayed-death inhibitors; Potency, µM (doses to about 28.7 µM), actives largely listed as inhibitors; P. falciparum luciferase reporter growth, 96 h; actives 6.9% (n = 320,000)
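Erythrocytes infected with luciferase-expressing P. falciparum were dispensed at 2% hematocrit and 0.05% parasitemia (final), then incubated with compounds 96 hours at 37 C in 5% CO2. Luminescence after detection reagent addition reported growth.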
HCMV inh: human cytomegalovirus inhibition. HFF cells, HCMV-luciferase reporter, 72 h; active compounds read low. activity change, negative = inhibition, % at 57.5 µM. actives 4.5% (n = 410,000). AID 1259415; in the data active = activity change below about -60%; inconclusive = no clear call, values can overlap the other calls; inactive = above about -39%
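Luciferase read-out from HCMV-luciferase-infected HFFs (MOI 1 PFU/cell) 72 h post infection at 37C; compounds added after 16 h cell attachment; activity normalized between buffer-only basal and Salinomycin (10uM) inhibitor controls.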
Pf growth 48h: inhibits P. falciparum growth in the first generation, 48 h | P. falciparum luciferase growth in erythrocytes, 48 h | Potency, µM (series often up to 28.7 µM), most hits filed as inhibitors | actives 5.9% (n = 310,000)
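Luminescence readout; reporter = integrated firefly luciferase in P. falciparum. RBC culture at 2% hematocrit, 0.1% parasitemia final, 37 C/5% CO2; decreased signal taken as growth inhibition.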
HCV inh: HCV inhibition | actives 3.4% (n = 340,000) | Potency, µM (top dose mostly 41.8 µM), hits mostly inhibitors | AID 651820 | Huh7.5.1 HCVcc-Cre infection, luciferase reporter, 44 h
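Infectious HCVcc-Cre (~0.5 moi) was added to cells just after compound, with cells seeded 4 h earlier at 1,000 per well. Luciferase activity after 44 h culture reported infection; substrate was incubated 15 min at room temperature before reading.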
Each line names hits and unclear results; the compound was inactive in the other large screens. In the library only some 13% were active in any assay of this set; here they are far more common. Unless noted, calls come from the whole dose curve; as a rule, active = well fitted inhibition curve with a large enough effect; inconclusive = small, poorly fitted or top-dose-only effect, or another doubt; inactive = no such curve, though single readings can be large or run the other way.

CCOc1nc(-c2ccc(C)cc2)ccc1-c1noc(COC)n1	Pf growth 48h inconclusive, HCV inh 10µM
COCCCNS(=O)(=O)c1cc(-c2onc(C)c2C)ccc1OC	none (no result: Pf growth 96h, Pf growth 48h, HCV inh)
O=C(N/N=C/c1cn(-c2ccccc2)nc1-c1cc2ccccc2o1)c1ccccc1Br	HCV inh inconclusive
O=c1c2c(nc3c(-c4cccc(Br)c4)c[nH]n13)CCCC2	Pf growth 96h inconclusive, HCMV inh -102.1, Pf growth 48h inconclusive, HCV inh 6.31µM
CCOc1ccc(C(=O)N(Cc2nc(-c3cccc(C)c3)no2)C(C)C)cc1	none (no result: Pf growth 96h, Pf growth 48h, HCV inh)
O=C(CN1CCN(CC(=O)Nc2ccccc2F)CC1)Nc1ccc(Cl)c(C(F)(F)F)c1	none (no result: Pf growth 96h, Pf growth 48h, HCV inh)
CC(=O)c1ccc(NC(=O)C2CCCN(c3ncnc4c3nc3n4CCCCC3)C2)cc1 (centres undefined)	Pf growth 96h 6.57µM, HCMV inh inconclusive, Pf growth 48h inconclusive
O=c1c(O)c(-c2ccc(O)cc2)oc2cc(O)cc(O)c12	HCV inh 6.3µM (no result: Pf growth 96h, HCMV inh, Pf growth 48h)
COc1cc(/C=N/NC(=O)c2ccoc2C)cc(OC)c1O	Pf growth 96h 2.62µM
Cc1cccc(-n2c(O)c(C)c(=O)[nH]c2=S)c1	HCMV inh inconclusive, Pf growth 48h inconclusive
CCOC(=O)Cn1c(S(=O)(=O)Cc2ccc(Cl)cc2)nc(-c2ccccc2)c1-c1ccccc1	Pf growth 96h 10µM, HCMV inh inconclusive, Pf growth 48h inconclusive, HCV inh 35µM
O=C(OCc1ccccc1F)c1cc([N+](=O)[O-])ccc1N1CCOCC1	Pf growth 96h inconclusive, HCV inh 10µM
C[C@H](CO)NC(=O)c1[nH]cnc1C(=O)Nc1ccc(CNC(=O)OC(C)(C)C)cc1	none (no result: Pf growth 96h, Pf growth 48h, HCV inh)
COc1cc(CC(=O)OCC(=O)c2c[nH]c3ccccc23)cc(OC)c1OC	Pf growth 96h 13.1µM, Pf growth 48h 4.15µM, HCV inh inconclusive
c1ccc(-c2cnnn2-c2ccccc2)cc1	Pf growth 96h 0.828µM
COc1ccc(C(CC(=O)NCc2ccccc2)N2Cc3ccccc3C2=O)cc1 (centres undefined)	none (no result: Pf growth 96h, Pf growth 48h, HCV inh)
COc1ccc(Cl)cc1NC(=O)Cn1c(=O)n(Cc2nc(C)no2)c(=O)c2ccccc21	none (no result: Pf growth 96h, Pf growth 48h, HCV inh)
CCOC(=O)C1CCCN(S(=O)(=O)c2ccc3ccccc3c2)C1 (centres undefined)	none (no result: HCMV inh)
O=C(CN1CCc2ccccc2C1)Nc1ccccc1Cl	Pf growth 96h inconclusive
Fc1cccc(-n2ncc3c2ncn2nc(COc4ccc(Cl)cc4)nc32)c1	none (no result: Pf growth 96h, Pf growth 48h, HCV inh)
CCC(C)Oc1cccc(C(=O)Nc2ccccc2N2CCOCC2)c1 (centres undefined)	Pf growth 48h 10µM, HCV inh 7.1µM
COc1ccccc1NC(=O)C1CCN(S(=O)(=O)c2ccc3c(c2)NC(=O)C(C)S3)CC1 (centres undefined)	Pf growth 96h inconclusive, Pf growth 48h 11.7µM, HCV inh inconclusive
O=C1/C(=C/c2ccc([N+](=O)[O-])cc2)C=C(c2ccccc2)N1c1ccc(O)cc1	HCMV inh -83, Pf growth 48h inconclusive, HCV inh inconclusive (no result: Pf growth 96h)
COc1ccccc1Nc1sc(C(=O)c2ccc3c(c2)OCO3)c(N)c1S(=O)(=O)c1ccccc1	none (no result: Pf growth 96h, Pf growth 48h, HCV inh)
Cc1cccc(C(C)C)c1NC(=O)c1c(-c2ccccc2)noc1C	HCMV inh -62
CCOc1ccc(NC(=O)CN2CCCC2c2cccs2)cc1S(=O)(=O)N1CCCC1 (centres undefined)	Pf growth 96h 15µM, HCMV inh -92, Pf growth 48h 12µM, HCV inh 11µM
COc1ccccc1N1CCN(Cc2cccc(OC)c2O)CC1	Pf growth 96h inconclusive, Pf growth 48h 7.4µM
Cc1nnc(N2CCN(c3ccccc3F)CC2)c2c1nnn2Cc1ccccc1	none (no result: Pf growth 96h, Pf growth 48h, HCV inh)
FC(F)(F)c1ccc(C2[C@H]3CN(CC4CCCCC4)[C@H](c4ccccc4)C34CC2(c2cccnc2)C4)cc1 (some centres undefined)	Pf growth 96h 3.29µM, Pf growth 48h 3.29µM
C=CCNc1nc(-c2ccc(Cl)cc2)cs1	HCV inh inconclusive (no result: Pf growth 96h)
COc1cccc(NC(=O)c2ccc(NCCCN3CCC(C)CC3)c([N+](=O)[O-])c2)c1	Pf growth 96h inconclusive, Pf growth 48h 2.1µM, HCV inh inconclusive
CC(C)(C)S(=O)N1C[C@@H]2CC(=O)C(CCO)=C2[C@H]1CCO (some centres undefined)	none (no result: Pf growth 96h, Pf growth 48h, HCV inh)
COc1ccc(NC(=O)C(=O)NCCCn2ccnc2)cc1	HCMV inh -60
Cc1onc(-c2ccccc2Cl)c1C(=O)N[C@H]1C(=O)N2[C@H]1SC(C)(C)[C@H]2C(=O)O	none (no result: HCMV inh, HCV inh)

Source: PubChem (National Center for Advancing Translational Sciences (NCATS))
